Compound activity from PubChem.
RECQ1 inh – RECQ1 (human) helicase inhibition; P46063; RECQ1 DNA unwinding, red fluorescence kinetic read; Potency, µM (series often up to 57.3 µM), for inactives: top-dose activity, negative = inhibition, usual class: inhibitors; 240,000 compounds, 0.54% hits; AID 2549;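 further: plate controls were vehicle for no effect and no enzyme for full effect; nearly all actives have a fitted effect of over 30% in size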
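50 nM RECQ1T1 preincubated 15 min with compound in Tris pH 8.0 buffer with MgCl2, DTT, Tween-20 and 2.5 ug/ml poly(dI-dC); started with 200 nM TAMRA/BHQ-2 forked duplex and 2 mM ATP. Unwinding read as fluorescence (525/598 nm), two reads 2 h apart.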
BLM helicase inh – inhibitors of human Bloom syndrome helicase BLM | Potency, µM (titrated, usually from 56.1 µM), inactives show top-dose activity change, negative = inhibition, actives largely listed as inhibitors | recombinant BLM DNA unwinding, fluorescence dequenching | AID 2528 | 350,000 compounds, 0.2% hits;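 further: plate controls were vehicle for no effect and no enzyme for full effect; nearly all actives have a fitted effect of over 35% in size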
FEN1 inhibitor – blocks human flap endonuclease 1; Recombinant FEN1 flap cleavage, fluorescence, 15 min; Potency, µM (highest dose often 114 µM), for inactives: at the highest dose activity change, negative = inhibition, usual class: inhibitors; 390,000 compounds, 0.35% hits; AID 588795; further: nearly all actives have a fitted effect of over 65% in size
Target sequence (P39748 whole entry, looked up): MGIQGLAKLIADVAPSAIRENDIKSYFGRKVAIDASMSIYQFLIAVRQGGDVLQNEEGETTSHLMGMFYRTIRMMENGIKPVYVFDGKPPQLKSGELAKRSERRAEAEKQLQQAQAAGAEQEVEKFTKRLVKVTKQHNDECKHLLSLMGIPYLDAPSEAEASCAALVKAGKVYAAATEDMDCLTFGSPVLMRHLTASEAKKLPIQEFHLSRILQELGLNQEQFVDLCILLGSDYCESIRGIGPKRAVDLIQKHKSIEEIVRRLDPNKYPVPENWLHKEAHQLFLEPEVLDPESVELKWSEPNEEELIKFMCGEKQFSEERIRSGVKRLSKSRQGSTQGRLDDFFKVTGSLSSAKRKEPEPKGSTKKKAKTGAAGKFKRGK
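FEN1 at 10 nM preincubated with compounds 15 min at room temperature, then flap DNA substrate added at 50 nM final. Signal read at 0 and 15 min; concentration-response fitted with four-parameter Hill equation.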
WRN inhibitor – blocks human WRN helicase | AID 651768 | Potency, µM (series often up to 114 µM), inactives show at the top dose activity change, negative = inhibition, actives largely listed as inhibitors | WRN helicase unwinding, fluorescent forked duplex, kinetic | 360,000 compounds, 0.46% hits; further: nearly all actives have a fitted effect of over 55% in size
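Enzyme (20 nM final) and test compound sit together 15 min at room temperature before substrate addition. Substrate is a single-forked duplex oligonucleotide (100 nM) labelled with fluorophore and quencher, with 2 mM ATP; helicase unwinding raises red fluorescence, read kinetically.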
APEX1 inh – blocks human APE1 abasic DNA cleavage; P27695; recombinant APE1, TAMRA/BHQ-2 abasic DNA cleavage fluorescence; Potency, µM (series often up to 65.8 µM), inactives show top-dose activity change, negative = inhibition, actives largely listed as inhibitors; 350,000 compounds, 0.35% hits; AID 2517;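 further: plate controls were vehicle for no effect and reference inhibitor for full effect; nearly all actives have a fitted effect of over 55% in size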
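APE1 at 0.75 nM final was preincubated with compound 15 min at room temperature, then 50 nM double-stranded THF abasic-site substrate (5'-TAMRA/3'-BHQ-2) was added. Fluorescence (ex 525/em 598 nm) was read kinetically; third-minus-first read gave activity.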
L3MBTL1 inh – inhibitors of human L3MBTL1; AlphaScreen L3MBTL1–H3K9me1 peptide binding; 230,000 compounds, 0.66% hits; AID 485360; Potency, µM (highest dose often 57.1 µM), for the others: top-dose activity, negative = inhibition, most hits filed as inhibitors; further: nearly all actives have a fitted effect of over 60% in size
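AlphaScreen proximity signal between nickel-chelate acceptor and streptavidin donor beads (final 10 ug/mL) reports binding of 50 nM L3MBTL1 to 75 nM biotin-H3 K9me1 peptide; complex incubated with compounds 30 min at room temperature; cefsulodin titration as control.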
Active calls of the source: *; i = inactive; ? = inconclusive; nt = no result given; [ ] = another dose, or the depositor's remark. Only some compounds are listed: those with a hit (about 1% of all), similar ones and a draw of the others. The call rests on the fitted dose curve; in most records, active means well fitted curve in the direction sought with a large enough effect; inconclusive means small, poorly fitted or top-dose-only effect, or another doubt; inactive means no such curve, though single readings can be large; an effect the other way counts as inactive or inconclusive. Unless noted, on the % scale 0 is the no-effect control and ±100 the full control effect; potency means the concentration at half of the fitted maximal effect.

SMILES | RECQ1 inh | BLM helicase inh | FEN1 inhibitor | WRN inhibitor | APEX1 inh | L3MBTL1 inh
Nc1nc(-c2ccccc2)c(N=Nc2ccccc2Cl)s1 | -15.5% | -12.0% | ? | -27.2% | -7.2% | 28.2µM*
[O-][n+]1onc2c1CCC(=N/O)/C2=N\Nc1ccccc1 | ? | 31.6µM* | nt | nt | ? | ?
CNc1cccc2c1C(=O)c1ccccc1C2=O | -16.6% | -15.0% | -16.0% | -26.7% | -6.9% | 8.91µM*
C#CCOCCOCCOCCNc1nc(N2CCN(C(=O)CCCCCCCCCCNC(=O)Cn3cc(CCCCCN)nn3)CC2)nc(N2CCN(C(=O)CCCCCCCCCCNC(=O)Cn3cc(CCCCCN)nn3)CC2)n1 | nt | nt | 89.1µM* | 79.4µM* | -5.3% | 16.4%
O=c1c2ccccc2sn1-c1nccs1 | -5.4% | -3.2% | ? | 25.1µM* | -3.9% | -0.1%
CCOC(=O)/C=C/C(=O)OCC(=O)Nc1ccc(Cl)cn1 | 2.2% | -6.9% | -14.3% | -34.6% | 25.2% | nt
COc1cc(OC)c(NC(=O)Nc2cc(C)on2)cc1Cl | 10.0% | 0.6% | nt | nt | -0.9% | nt
COc1cccc(-c2nc(NCc3ccccc3OC)c3ccccc3n2)c1 | -15.7% | -8.1% | nt | nt | 13.9% | nt
CNc1ccc(Br)cc(C(=O)/C=C/c2cc(OC)ccc2OC)c1=O | -1.0% | -14.4% | ? | -8.6%[11.6 µM] | -6.2% | 14.1µM*
CCC1CN(C(=O)N2CCC(C(=O)NCCC3=CCCCC3)CC2)c2cc(C)ccc2O1 (stereo not given) | nt | -4.8% | -1.4% | nt | nt | nt
O=C(C[n+]1ccccc1)Nc1c(Cl)cc(Cl)cc1Cl | 7.2% | -23.9% | -12.4% | -1.7% | 2.0% | 11.2µM*
O=C1CCCC(O)=C1N=Nc1c(Cl)cc(C(F)(F)F)cc1Cl | 12.6µM* | -7.8% | -25.0% | 79.4µM* | ? | -52.5%
C=CCN(CC=C)Cc1cc(=O)oc2ccccc12 | nt | nt | nt | 7.2% | nt | nt
Cn1c2ccccc2c2cc([N+](=O)[O-])ccc21 | -2.5% | 0.5% | ? | -5.4% | 17.4% | 2.5%
O=C(NCCO)c1ccc(Cl)c(Cl)c1 | -2.8% | 1.3% | -13.1% | 0.1% | 14.0% | nt
O=C(O)CCN1C(=O)C2CCCCC2C1=O (stereo not given) | -2.8% | 0.1% | 9.5% | 10.9% | -1.0% | nt
Cc1n[nH]c(C)c1Sc1ccccc1N=Cc1cc(Cl)cc([N+](=O)[O-])c1O | -5.7% | -0.6% | 79.4µM* | 50.1µM* | 0.0% | nt
O=C(NCC(F)(F)F)C1C(=O)Nc2ccccc2C(=O)N1Cc1ccccc1 (stereo not given) | nt | nt | nt | 5.6% | nt | nt
N=c1oc2c3c4c(cc2cc1C(=O)Nc1ccccc1)CCCN4CCC3 | -12.1% | -4.3% | -1.4% | 56.2µM* | -1.1% | 40.9%
COc1cc2c(cc1OC)C(c1ccccc1)N(C(=O)C(C)(C)C)CC2 (stereo not given) | nt | -2.1% | 1.7% | -1.3% | -11.0% | nt
COc1cccc(/C=C2/CN(C)CC3=C2OC(N)=C(C#N)C3c2cccc(OC)c2)c1 (stereo not given) | -5.0% | -7.0% | ? | 79.4µM* | -5.4% | -6.8%
COc1cccc(/C=N/N2C(=O)CSC2=S)c1O | 3.3% | -5.6% | -25.0% | ? | 2.2% | 25.1µM*
CCN(CC)C(=O)/C(C#N)=C/c1cc(O)c(O)c([N+](=O)[O-])c1 | nt | -10.2% | nt | nt | nt | nt
C[n+]1cc2c3c(ccc2c2ccc4cc5c(cc4c21)OCO5)OCO3 | 0.5% | -2.3% | 11.2µM* | nt | 0.8% | nt
Nc1nc(NC(=O)C(Cl)(Cl)Cl)nn1-c1ccccc1 | 0.7% | 1.5% | 1.5% | 2.1% | -1.4% | 28.2µM*
CCOc1ccc(Cl)cc1/C=N/NC(=O)c1ccccc1 | -2.4% | -3.6% | 5.1% | 1.2% | 0.4% | 25.2%
CC(C)(C)c1c(Cl)c(O)c(-c2ccccc2)c(=O)n1-c1ccccc1 | i | -8.9% | -16.9% | 50.1µM* | 18.4% | 31.6µM*
CN(C)c1ccc(/C=C/c2cccc3ccccc23)cc1 | nt | nt | -1.2% | nt | nt | nt
O=C(Cc1ccc(OCC2CCCCC2)cc1)NO | nt | nt | -32.7% | nt | nt | nt
